A short description of test [1]: NCI Yeast Anticancer Drug Screen. Data for the rad50 strain (AID 155).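 Further: 0% = growth of vehicle-only cultures of the same strain.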 The following applies: S. cerevisiae rad50 strain growth inhibition, stronger effect = higher value. In outline: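 Genetically altered yeast (DNA repair pathway); compound treatment; growth inhibition vs vehicle ctrl.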
Test [2] in a line: NCI Yeast Anticancer Drug Screen. Data for the mec2-1 strain (AID 157). The following applies: S. cerevisiae mec2-1 strain, stronger effect = higher value. In outline:
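Test agents were screened against the mec2-1 yeast strain, with defined DNA repair or cell cycle alteration. Growth was scored as inhibition against vehicle-only controls.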

Test [3] is described as follows: NCI Yeast Anticancer Drug Screen. Data for the sgs1 mgt1 strain (AID 161).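 Further: 0% = growth of cultures given vehicle only.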 Conditions: S. cerevisiae sgs1 mgt1 strain, stronger effect = higher value. In outline:
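Inhibition of yeast growth, normalised to vehicle-treated controls, is reported for a strain bearing genetic alterations in DNA damage repair.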

The nature of test [4]: NCI Yeast Anticancer Drug Screen. Data for the cln2 rad14 strain (AID 165).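 Further: 0% = growth equal to vehicle treated cultures.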 The following applies: S. cerevisiae cln2 rad14 strain, stronger effect = higher value. In outline: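 Growth of compound-exposed yeast (cln2 rad14 genotype) measured and expressed as inhibition relative to vehicle.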
The nature of test [5]: NCI Yeast Anticancer Drug Screen. Data for the bub3 strain (AID 167). The following applies: S. cerevisiae bub3 mutant strain, stronger effect = higher value. In outline:
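Yeast carrying a defined mutation is treated with each compound, and growth is compared with that of vehicle-exposed cells to give inhibition.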

The nature of test [6]: NCI Yeast Anticancer Drug Screen. Data for the mlh1 rad18 strain (AID 175). Conditions: S. cerevisiae mlh1 rad18 strain growth inhibition, stronger effect = higher value. The method, boiled down: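 In this whole-cell yeast screen, a strain with altered DNA damage repair is challenged with compound, and its growth is measured against matched vehicle-treated controls.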
[7] abbreviates: at 5.0 µM (retest, dose inferred, filed as 0.5).
Where [8] appears, read: at 50.0 µM (retest, dose inferred, filed as 5.0).

This is an account of results in PubChem BioAssay (NCI).

Each structure is given as a SMILES string. This is part of a sample that, as a whole, favours compounds with a hit. Of some 79,000 tested, about 15% had one in any assay. Values without a mark were called inactive. Active and inactive are the calls of the source. No stated cut-off is given here; in the data, active means growth inhibition above about 70%; inactive means the rest.

Turning to `[O-]c1c(-c2cccc3ccccc23)sc(-c2cccc3ccccc23)[n+]1-c1ccccc1`, the growth inhibition in test [1] (setting [7]) is 5%; in test [1] (setting [8]) it was 92% (active); in test [1] (at 50.0 µM) it was 70.7% (active); in test [2] (setting [7]) it was 10%; in test [2] (setting [8]), 95% (active); in test [2] (at 50.0 µM) it was 55.2%. Further, the growth inhibition in test [3] (setting [7]) was 8%; in test [3] (setting [8]), 92% (active); in test [3] (at 50.0 µM), 50.1%; in test [4] (setting [7]), -2%; in test [4] (setting [8]), 93% (active); in test [4] (at 50.0 µM), 52.6%. Besides, the growth inhibition in test [5] (setting [7]) was -2%; in test [5] (setting [8]), 93% (active); in test [5] (at 50.0 µM) it was 46.1%; in test [6] (setting [7]), 5%; in test [6] (setting [8]) it was 92% (active); in test [6] (at 50.0 µM), 78.7% (active).
For `CC(Br)C(=O)c1ccc2cc(Cl)c3ccccc3c2c1` (stereo not given), the growth inhibition in test [1] (setting [7]) is -2%; in test [1] (setting [8]), 99% (active); in test [1] (at 50.0 µM), -10.3%; in test [2] (setting [7]), 5%; in test [2] (setting [8]), 99% (active); in test [2] (at 50.0 µM), 31.4%. The growth inhibition in test [3] (setting [7]) was 7%; in test [3] (setting [8]), 99% (active); in test [3] (at 50.0 µM), 46.3%; in test [4] (setting [7]) it was -4%; in test [4] (setting [8]), 99% (active); in test [4] (at 50.0 µM) it was -16.8%. Moreover, the growth inhibition in test [5] (setting [7]) is 0%; in test [5] (setting [8]), 99% (active); in test [5] (at 50.0 µM) it was 67.8%; in test [6] (setting [7]), 7%; in test [6] (setting [8]), 99% (active); in test [6] (at 50.0 µM), 39.1%.
As to `O=C(c1ccc([N+](=O)[O-])cc1)c1[nH]c2ccccc2c(=O)c1-c1ccccc1`, the growth inhibition in test [1] (setting [7]) is -2%; in test [1] (setting [8]), 96% (active); in test [1] (at 50.0 µM), 98% (active); in test [2] (setting [7]), 14%; in test [2] (setting [8]) it was 99% (active); in test [2] (at 50.0 µM), 99% (active). Further, the growth inhibition in test [3] (setting [7]) is 0%; in test [3] (setting [8]) it was 99% (active); in test [3] (at 50.0 µM), 98.6% (active); in test [4] (setting [7]), -3%; in test [4] (setting [8]), 95% (active); in test [4] (at 50.0 µM), 98.6% (active). Also, the growth inhibition in test [5] (setting [7]) is -2%; in test [5] (setting [8]), 98% (active); in test [5] (at 50.0 µM), 98.7% (active); in test [6] (setting [7]), 25%; in test [6] (setting [8]), 99% (active); in test [6] (at 50.0 µM), 99% (active).
In the case of `C=CCOc1ccccc1C(OCC)OCC`, the growth inhibition in test [1] (setting [7]) is 8%; in test [1] (setting [8]), 74% (active); in test [1] (at 50.0 µM) it was 46.5%; in test [2] (setting [7]), 7%; in test [2] (setting [8]), 35%; in test [2] (at 50.0 µM), 23.3%. Also, the growth inhibition in test [3] (setting [7]) is 8%; in test [3] (setting [8]), 76% (active); in test [3] (at 50.0 µM) it was 52.6%; in test [4] (setting [7]), 11%; in test [4] (setting [8]), 32%; in test [4] (at 50.0 µM), 7.75%. The growth inhibition was 7% in test [5] (setting [7]); 81% (active) in test [5] (setting [8]); 30.2% in test [5] (at 50.0 µM); 0% in test [6] (setting [7]); 87% (active) in test [6] (setting [8]); 43.8% in test [6] (at 50.0 µM).
With `C=C1C(=O)OC2C1CCC(=C)C1CC(O)C(=C)C12` (stereo not given), the growth inhibition in test [1] (setting [7]) is 3%; in test [1] (setting [8]) it was 44%; in test [1] (at 50.0 µM) it was 92.2% (active); in test [2] (setting [7]), 11%; in test [2] (setting [8]) it was 64%; in test [2] (at 50.0 µM), 94.2% (active). For the same molecule, the growth inhibition was 0% in test [3] (setting [7]); 70% (active) in test [3] (setting [8]); 93.6% (active) in test [3] (at 50.0 µM); 10% in test [4] (setting [7]); 39% in test [4] (setting [8]); 92.4% (active) in test [4] (at 50.0 µM). Also, the growth inhibition is 2% in test [5] (setting [7]); 65% in test [5] (setting [8]); 92.5% (active) in test [5] (at 50.0 µM); 8% in test [6] (setting [7]); 70% (active) in test [6] (setting [8]); 31.4% in test [6] (at 50.0 µM).
Turning to `CC1Cc2ccc3c(c2C(c2ccc4c(c2)OCO4)C1C)OCO3` (stereo not given), the growth inhibition in test [1] (setting [7]) is -4%; in test [1] (setting [8]), -16%; in test [1] (at 50.0 µM), -3.7%; in test [2] (setting [7]) it was 3%; in test [2] (setting [8]), -19%; in test [2] (at 50.0 µM), -15.1%. The growth inhibition in test [3] (setting [7]) was 1%; in test [3] (setting [8]) it was 14%; in test [3] (at 50.0 µM), -5.1%; in test [4] (setting [7]), -23%; in test [4] (setting [8]), -14%; in test [4] (at 50.0 µM) it was -4.7%. In addition, the growth inhibition in test [5] (setting [7]) was -5%; in test [5] (setting [8]), -3%; in test [5] (at 50.0 µM) it was -3.35%; in test [6] (setting [7]), -11%; in test [6] (setting [8]) it was 26%; in test [6] (at 50.0 µM), 8.9%.
As to `O=C(Nc1ccccc1)OCCN=c1c2ccccc2ccc2ccccc12`, the growth inhibition in test [1] (setting [7]) was 6%; in test [1] (setting [8]), 84% (active); in test [1] (at 50.0 µM), 84% (active); in test [2] (setting [7]), -1%; in test [2] (setting [8]), 71% (active); in test [2] (at 50.0 µM), 90.5% (active). Moreover, the growth inhibition in test [3] (setting [7]) is 7%; in test [3] (setting [8]), 48%; in test [3] (at 50.0 µM), 88.2% (active); in test [4] (setting [7]), -15%; in test [4] (setting [8]), 68%; in test [4] (at 50.0 µM), 82.7% (active). The growth inhibition in test [5] (setting [7]) is 5%; in test [5] (setting [8]), 78% (active); in test [5] (at 50.0 µM) it was 90% (active); in test [6] (setting [7]), 5%; in test [6] (setting [8]), 92% (active); in test [6] (at 50.0 µM), 87.2% (active).
Consider `C(=C\N1CCCCC1)/c1nnnn1-c1ccccc1`, for which the growth inhibition was -23% in test [1] (setting [7]); 6% in test [1] (setting [8]); 34.5% in test [1] (at 50.0 µM); -18% in test [2] (setting [7]); -21% in test [2] (setting [8]); 54.1% in test [2] (at 50.0 µM). Moreover, the growth inhibition in test [3] (setting [7]) is -31%; in test [3] (setting [8]), -18%; in test [3] (at 50.0 µM) it was 71.9% (active); in test [4] (setting [7]), -17%; in test [4] (setting [8]) it was -22%; in test [4] (at 50.0 µM), 11.8%. The growth inhibition is -29% in test [5] (setting [7]); -31% in test [5] (setting [8]); 54.6% in test [5] (at 50.0 µM); -4% in test [6] (setting [7]); 1% in test [6] (setting [8]); 72.7% (active) in test [6] (at 50.0 µM).
`OCC(O)C(O)C(O)C(/C=N/Nc1ccccc1)=N\Nc1ccccc1` (stereo not given): the growth inhibition in test [1] (setting [7]) is 4%; in test [1] (setting [8]), -3%; in test [1] (at 50.0 µM), 51.4%; in test [2] (setting [7]) it was -1%; in test [2] (setting [8]) it was -1%; in test [2] (at 50.0 µM) it was 4.95%. Also, the growth inhibition in test [3] (setting [7]) was 20%; in test [3] (setting [8]), 16%; in test [3] (at 50.0 µM) it was 70.7% (active); in test [4] (setting [7]), -41%; in test [4] (setting [8]), 4%; in test [4] (at 50.0 µM), -0.65%. Further, the growth inhibition in test [5] (setting [7]) was 1%; in test [5] (setting [8]) it was -89%; in test [5] (at 50.0 µM), 4.3%; in test [6] (setting [7]) it was 16%; in test [6] (setting [8]), 4%; in test [6] (at 50.0 µM), 30.4%.
Consider `c1ccc(CCN(Cc2nc3ccccc3[nH]2)Cc2nc3ccccc3[nH]2)cc1`, for which the growth inhibition was 3% in test [1] (setting [7]); 90% (active) in test [1] (setting [8]); 94.7% (active) in test [1] (at 50.0 µM); -3% in test [2] (setting [7]); 92% (active) in test [2] (setting [8]); 93.2% (active) in test [2] (at 50.0 µM). For the same molecule, the growth inhibition in test [3] (setting [7]) is -3%; in test [3] (setting [8]) it was 90% (active); in test [3] (at 50.0 µM), 96% (active); in test [4] (setting [7]) it was -12%; in test [4] (setting [8]), 93% (active); in test [4] (at 50.0 µM), 82.6% (active). Further, the growth inhibition is 0% in test [5] (setting [7]); 95% (active) in test [5] (setting [8]); 89.2% (active) in test [5] (at 50.0 µM); -3% in test [6] (setting [7]); 91% (active) in test [6] (setting [8]); 95.5% (active) in test [6] (at 50.0 µM).
